This note sets out measurements from PubChem BioAssay (EPA / NIEHS).

Test [1] is described as follows: ATG_NF_kB_CIS: Attagene CIS-FACTORIAL HepG2 Assay for human Nuclear Factor Kappa B (NF-kB) (AID 2282991). The conditions noted are these: HepG2 Attagene cis-factorial NF-kB reporter mRNA; actives raise or lower the signal. In a few lines: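 After 24 h compound incubation, transfected HepG2 cells yield total RNA; reporter cDNA is PCR-amplified, end-labelled with 6-FAM, HpaI-digested and analysed on a genetic analyser. Endogenous factor activity, DMSO-referenced bidirectional fit.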

The nature of test [2]: ATG_NRF2_ARE_CIS: Attagene CIS-FACTORIAL HepG2 Assay for human Nuclear Factor Erythroid 2 Related Factor 2 (NFR2) response to Antioxidant Response Elements (ARE) (AID 2282992). The conditions noted are these: HepG2 Attagene ARE/NRF2 reporter, transcription factor activity; actives raise or lower the signal. Summed up:
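Endogenous transcription factor activity read out as reporter transcript levels (RT-PCR plus capillary electrophoresis, fluorescence) in transiently transfected HepG2 cells. Measured at 24 h after dosing; gain or loss of signal fitted versus DMSO.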

Test [3] in a line: ATG_Oct_MLP_CIS: Attagene CIS-FACTORIAL HepG2 Assay for human Octamer-Binding Transcription Factor (Oct) (AID 2282993). The conditions noted are these: HepG2 Attagene cis-factorial Oct reporter, mRNA; actives raise or lower the signal. In a few lines: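 Readout is reporter transcript level from RT-PCR with fluorescent primer extension and capillary electrophoresis, fitted in both directions against DMSO. Transfected HepG2 reporter units report endogenous factor activity after 24 h dosing.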

Test [4] has as its target Cellular tumor antigen p53 (Homo sapiens) (UniProt P04637). Kind of test: ATG_p53_CIS: Attagene CIS-FACTORIAL HepG2 Assay for human p53 Transcription Factor (AID 2282994). The conditions noted are these: HepG2 p53 cis-element reporter, Attagene mRNA; actives raise or lower the signal. Summed up:
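Endogenous p53 activity read in transiently transfected HepG2 from a cis-element-driven reporter transcript after 24 h exposure. RNA reverse-transcribed, PCR-amplified, fluorescently labelled and sized by capillary electrophoresis; gain or loss fitted against DMSO baseline.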

Test [5] has as its target human Peroxisome Proliferator-activated Receptor delta (PPARd), PPARD (gene 5467) (UniProt Q03181). The test is described as follows: ATG_PPARd_TRANS: Attagene TRANS-FACTORIAL HepG2 Assay for human Peroxisome Proliferator-activated Receptor delta (PPARd) (AID 2283002; active = hit-call score of the fitted dose curve at least 0.9, where 1 is the maximum). Summed up: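 HepG2 cells transiently transfected with GAL4-UAS multiplexed reporter units driven by exogenous chimeric NR-GAL4 proteins; 24 h compound exposure. Reporter mRNA measured by RT-PCR, 6-FAM primer extension, HpaI digestion and capillary electrophoresis; gain of signal fitted relative to DMSO.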

The target of test [6] is Nuclear receptor subfamily 1 group I member 2 (Homo sapiens) (UniProt O75469). The test is described as follows: ATG_PXR_TRANS: Attagene TRANS-FACTORIAL HepG2 Assay for human Pregnane X Receptor (PXR) (AID 2283008; active = hit-call score of the fitted dose curve at least 0.9, where 1 is the maximum). Summed up:
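Transactivation by exogenous PXR–GAL4 fusion measured as reporter transcript induction after 24 h compound treatment of transfected human HepG2 cells. Read-out via RT-PCR and capillary electrophoresis of labelled fragments, fitted upward relative to DMSO.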

Test [7] concerns the target human RAR-related Orphan Receptor beta (RORb), RORB (gene 6096) (UniProt Q92753). The test is described as follows: ATG_RORb_TRANS: Attagene TRANS-FACTORIAL HepG2 Assay for human RAR-related Orphan Receptor beta (RORb) (AID 2283010; active = hit-call score of the fitted dose curve at least 0.9, where 1 is the maximum). Summed up:
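HepG2, transient MRTU transfection (GAL4-UAS reporters, exogenous NR-Gal4 chimeras); 24 h compound exposure; total RNA → RT-PCR → 6-FAM primer extension → HpaI digest → CE fluorescence. Positive direction vs DMSO baseline.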

For test [8], the target named is human RAR-related Orphan Receptor gamma (RORg), RORC (gene 6097) (UniProt P51449). The test is described as follows: ATG_RORg_TRANS: Attagene TRANS-FACTORIAL HepG2 Assay for human RAR-related Orphan Receptor gamma (RORg) (AID 2283011; active = hit-call score of the fitted dose curve at least 0.9, where 1 is the maximum). Summed up:
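Chimeric RORg-Gal4 transactivation in transfected HepG2; 24 h exposure; RT-PCR/capillary electrophoresis readout of reporter mRNA, DMSO baseline.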

For test [9], the target named is Retinoic acid receptor RXR-alpha (Homo sapiens) (UniProt P19793). The test is described as follows: ATG_RXRa_TRANS: Attagene TRANS-FACTORIAL HepG2 Assay for human Retinoid X Receptor alpha (RXRa) (AID 2283012; active = hit-call score of the fitted dose curve at least 0.9, where 1 is the maximum). Summed up:
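Read-out: fluorescent reporter-transcript fragments quantified by capillary electrophoresis after RT-PCR. Transiently transfected HepG2 cells carrying GAL4-UAS reporters and NR-GAL4 chimeras were exposed to chemical for 24 h; activity scored as increase over DMSO.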

For test [10], the target named is human Retinoic Acid Receptor beta (RARb), RARB (gene 5915) (UniProt P10826). The test is described as follows: ATG_RARb_TRANS: Attagene TRANS-FACTORIAL HepG2 Assay for human Retinoic Acid Receptor beta (AID 2283004; active = hit-call score of the fitted dose curve at least 0.9, where 1 is the maximum). In a few lines:
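Fluorescent capillary-electrophoresis detection of GAL4-UAS reporter mRNA defines the endpoint, with induction over DMSO-treated wells scored as activity. Transiently transfected human hepatoma HepG2 cells expressing exogenous NR–Gal4 proteins are exposed to test chemicals for 24 h.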

The target of test [11] is Peroxisome proliferator-activated receptor gamma (Homo sapiens) (UniProt P37231). Kind of test: ATG_PPARg_TRANS: Attagene TRANS-FACTORIAL HepG2 Assay for human Peroxisome Proliferator-activated Receptor-gamma (PPARg) (AID 2283007; active = hit-call score of the fitted dose curve at least 0.9, where 1 is the maximum). In a few lines:
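Liver-derived HepG2 cells expressing an exogenous NR-Gal4 chimera alongside GAL4-UAS reporter genes; 24 h exposure. Fluorescence of reporter RT-PCR products, separated by capillary electrophoresis, gives mRNA induction relative to DMSO.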

Test [12] has as its target human Retinoic Acid Receptor gamma (RARg), RARG (gene 5916) (UniProt P13631). Kind of test: ATG_RARg_TRANS: Attagene TRANS-FACTORIAL HepG2 Assay for human Retinoic Acid Receptor gamma (RARg) (AID 2283009; active = hit-call score of the fitted dose curve at least 0.9, where 1 is the maximum). In a few lines: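 Readout: reporter transcript levels via RT-PCR, 6-FAM primer-extension labelling, HpaI digestion and capillary electrophoresis. Cells: HepG2 carrying transfected RARg-GAL4 chimera plus UAS reporter set. Dosing 24 h; DMSO negative control.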

Test [13] has as its target Retinoic acid receptor alpha (Homo sapiens) (UniProt P10276). Kind of test: ATG_RARa_TRANS: Attagene TRANS-FACTORIAL HepG2 Assay for human Retinoic Acid Receptor alpha (RARa) (AID 2283005; active = hit-call score of the fitted dose curve at least 0.9, where 1 is the maximum). In a few lines: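 HepG2 transiently transfected with multiplex GAL4-UAS reporter units including a human RARa–GAL4 chimera; 24 h compound exposure. Reporter mRNA quantified by RT-PCR, 6-FAM labeling and capillary electrophoresis; gain of signal versus DMSO.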

Results filed as inconclusive are left out. Calls of active or inactive are those of the source. The calls were made as follows, unless noted: active = hit-call score of the fitted dose curve at least 0.9, where 1 is the maximum; inactive = score below 0.9.

Cellular tumor antigen p53 (Homo sapiens), sequence (P04637 whole entry, looked up): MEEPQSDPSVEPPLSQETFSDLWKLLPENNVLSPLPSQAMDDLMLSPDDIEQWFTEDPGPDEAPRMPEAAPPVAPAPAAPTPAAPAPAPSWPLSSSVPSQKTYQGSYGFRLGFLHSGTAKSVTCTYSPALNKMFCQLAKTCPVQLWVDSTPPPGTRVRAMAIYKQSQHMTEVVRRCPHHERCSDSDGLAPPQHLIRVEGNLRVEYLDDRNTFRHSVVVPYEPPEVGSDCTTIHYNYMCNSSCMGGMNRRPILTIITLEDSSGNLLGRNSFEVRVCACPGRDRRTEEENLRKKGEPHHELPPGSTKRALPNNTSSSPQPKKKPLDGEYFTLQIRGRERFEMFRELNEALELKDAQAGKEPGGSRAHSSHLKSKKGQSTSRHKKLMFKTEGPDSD
human Retinoic Acid Receptor beta (RARb), RARB (gene 5915), sequence (P10826 whole entry, looked up, the tested form may be a part): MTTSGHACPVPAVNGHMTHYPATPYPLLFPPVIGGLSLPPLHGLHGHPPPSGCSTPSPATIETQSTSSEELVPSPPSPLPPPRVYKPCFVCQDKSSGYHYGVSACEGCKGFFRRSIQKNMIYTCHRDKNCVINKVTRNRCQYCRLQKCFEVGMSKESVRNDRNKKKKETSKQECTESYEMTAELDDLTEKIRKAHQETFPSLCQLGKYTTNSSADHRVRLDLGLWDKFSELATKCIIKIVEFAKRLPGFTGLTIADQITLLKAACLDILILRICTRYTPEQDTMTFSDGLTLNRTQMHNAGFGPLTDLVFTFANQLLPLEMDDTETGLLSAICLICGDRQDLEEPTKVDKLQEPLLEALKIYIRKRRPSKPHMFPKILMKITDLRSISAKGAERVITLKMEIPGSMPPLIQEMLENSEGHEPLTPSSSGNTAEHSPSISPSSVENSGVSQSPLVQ
Peroxisome proliferator-activated receptor gamma (Homo sapiens), sequence (P37231 whole entry, looked up, the tested form may be a part): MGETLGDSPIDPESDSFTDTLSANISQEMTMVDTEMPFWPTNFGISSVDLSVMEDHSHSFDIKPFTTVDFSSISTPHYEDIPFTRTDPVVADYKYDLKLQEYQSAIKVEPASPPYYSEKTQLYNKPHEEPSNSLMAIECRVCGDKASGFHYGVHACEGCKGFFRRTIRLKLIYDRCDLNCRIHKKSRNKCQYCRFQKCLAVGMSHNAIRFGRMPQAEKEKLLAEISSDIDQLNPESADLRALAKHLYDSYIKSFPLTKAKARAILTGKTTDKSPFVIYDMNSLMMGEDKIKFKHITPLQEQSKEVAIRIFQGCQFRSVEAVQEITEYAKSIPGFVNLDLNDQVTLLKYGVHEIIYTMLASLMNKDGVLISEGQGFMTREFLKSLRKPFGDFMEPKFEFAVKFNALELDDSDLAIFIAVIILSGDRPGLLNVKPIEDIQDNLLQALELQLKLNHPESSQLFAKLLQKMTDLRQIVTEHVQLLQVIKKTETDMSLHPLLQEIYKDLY
Retinoic acid receptor RXR-alpha (Homo sapiens), sequence (P19793 whole entry, looked up, the tested form may be a part): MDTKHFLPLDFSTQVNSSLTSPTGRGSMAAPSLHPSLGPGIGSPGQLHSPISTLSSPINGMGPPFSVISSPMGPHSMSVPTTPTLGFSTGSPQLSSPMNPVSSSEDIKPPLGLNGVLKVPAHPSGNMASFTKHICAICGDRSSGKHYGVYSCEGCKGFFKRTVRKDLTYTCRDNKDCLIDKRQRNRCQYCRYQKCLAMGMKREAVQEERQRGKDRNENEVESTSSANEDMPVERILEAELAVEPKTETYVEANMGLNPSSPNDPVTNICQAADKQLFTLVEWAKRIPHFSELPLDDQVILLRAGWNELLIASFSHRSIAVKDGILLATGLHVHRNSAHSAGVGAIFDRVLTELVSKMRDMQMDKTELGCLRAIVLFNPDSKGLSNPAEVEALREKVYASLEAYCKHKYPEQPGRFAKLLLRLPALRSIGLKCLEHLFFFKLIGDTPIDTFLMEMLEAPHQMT
human Retinoic Acid Receptor gamma (RARg), RARG (gene 5916), sequence (P13631 whole entry, looked up, the tested form may be a part): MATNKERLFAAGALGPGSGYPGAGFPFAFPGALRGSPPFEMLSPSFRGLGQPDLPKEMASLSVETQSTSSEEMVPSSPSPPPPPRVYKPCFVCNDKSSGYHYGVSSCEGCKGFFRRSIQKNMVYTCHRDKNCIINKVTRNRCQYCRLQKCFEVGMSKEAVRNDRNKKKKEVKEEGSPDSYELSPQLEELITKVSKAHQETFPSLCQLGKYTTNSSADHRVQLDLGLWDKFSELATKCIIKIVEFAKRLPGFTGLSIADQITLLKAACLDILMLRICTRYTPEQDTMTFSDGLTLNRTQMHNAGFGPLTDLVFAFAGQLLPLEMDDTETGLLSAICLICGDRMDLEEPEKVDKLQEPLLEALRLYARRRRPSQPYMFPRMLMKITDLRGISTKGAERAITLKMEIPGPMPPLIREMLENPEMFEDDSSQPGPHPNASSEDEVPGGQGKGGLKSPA
Nuclear receptor subfamily 1 group I member 2 (Homo sapiens), sequence (O75469 whole entry, looked up, the tested form may be a part): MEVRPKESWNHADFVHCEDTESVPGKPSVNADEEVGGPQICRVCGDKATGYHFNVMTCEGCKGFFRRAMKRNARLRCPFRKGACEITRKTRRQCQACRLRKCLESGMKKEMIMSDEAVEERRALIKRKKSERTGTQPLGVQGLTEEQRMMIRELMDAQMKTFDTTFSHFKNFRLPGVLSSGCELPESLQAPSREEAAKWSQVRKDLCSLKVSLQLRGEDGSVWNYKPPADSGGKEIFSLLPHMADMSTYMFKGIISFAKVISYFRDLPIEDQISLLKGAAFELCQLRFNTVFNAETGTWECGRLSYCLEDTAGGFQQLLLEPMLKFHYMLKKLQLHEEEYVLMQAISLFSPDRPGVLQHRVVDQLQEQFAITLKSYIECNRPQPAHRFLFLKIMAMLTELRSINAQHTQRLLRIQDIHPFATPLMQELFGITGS
human Peroxisome Proliferator-activated Receptor delta (PPARd), PPARD (gene 5467), sequence (Q03181 whole entry, looked up, the tested form may be a part): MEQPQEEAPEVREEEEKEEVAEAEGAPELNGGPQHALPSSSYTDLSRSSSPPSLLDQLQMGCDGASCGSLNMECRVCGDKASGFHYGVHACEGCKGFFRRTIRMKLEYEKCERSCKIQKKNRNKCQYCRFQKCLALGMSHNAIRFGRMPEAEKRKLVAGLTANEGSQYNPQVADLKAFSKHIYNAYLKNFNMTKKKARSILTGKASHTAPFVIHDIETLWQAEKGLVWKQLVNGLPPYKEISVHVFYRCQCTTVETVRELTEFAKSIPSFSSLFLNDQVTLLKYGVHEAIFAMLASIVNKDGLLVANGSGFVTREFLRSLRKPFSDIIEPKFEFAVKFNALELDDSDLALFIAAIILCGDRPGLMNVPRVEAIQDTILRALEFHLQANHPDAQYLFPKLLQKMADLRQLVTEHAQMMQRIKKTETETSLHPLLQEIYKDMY
human RAR-related Orphan Receptor gamma (RORg), RORC (gene 6097), sequence (P51449 whole entry, looked up, the tested form may be a part): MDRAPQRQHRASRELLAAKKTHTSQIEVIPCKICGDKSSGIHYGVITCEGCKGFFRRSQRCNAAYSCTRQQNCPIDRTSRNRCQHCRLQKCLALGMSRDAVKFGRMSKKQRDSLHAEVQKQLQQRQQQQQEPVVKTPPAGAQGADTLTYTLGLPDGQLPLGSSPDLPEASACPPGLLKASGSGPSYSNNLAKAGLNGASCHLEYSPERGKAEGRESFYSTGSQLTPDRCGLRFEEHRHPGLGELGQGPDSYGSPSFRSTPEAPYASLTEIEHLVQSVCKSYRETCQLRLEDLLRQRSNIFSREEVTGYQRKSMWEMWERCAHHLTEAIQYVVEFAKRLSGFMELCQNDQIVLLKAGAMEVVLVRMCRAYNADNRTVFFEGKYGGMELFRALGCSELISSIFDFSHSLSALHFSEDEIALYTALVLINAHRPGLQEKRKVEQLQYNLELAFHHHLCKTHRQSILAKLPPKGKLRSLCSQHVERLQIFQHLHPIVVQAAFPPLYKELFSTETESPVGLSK
human RAR-related Orphan Receptor beta (RORb), RORB (gene 6096), sequence (Q92753 whole entry, looked up, the tested form may be a part): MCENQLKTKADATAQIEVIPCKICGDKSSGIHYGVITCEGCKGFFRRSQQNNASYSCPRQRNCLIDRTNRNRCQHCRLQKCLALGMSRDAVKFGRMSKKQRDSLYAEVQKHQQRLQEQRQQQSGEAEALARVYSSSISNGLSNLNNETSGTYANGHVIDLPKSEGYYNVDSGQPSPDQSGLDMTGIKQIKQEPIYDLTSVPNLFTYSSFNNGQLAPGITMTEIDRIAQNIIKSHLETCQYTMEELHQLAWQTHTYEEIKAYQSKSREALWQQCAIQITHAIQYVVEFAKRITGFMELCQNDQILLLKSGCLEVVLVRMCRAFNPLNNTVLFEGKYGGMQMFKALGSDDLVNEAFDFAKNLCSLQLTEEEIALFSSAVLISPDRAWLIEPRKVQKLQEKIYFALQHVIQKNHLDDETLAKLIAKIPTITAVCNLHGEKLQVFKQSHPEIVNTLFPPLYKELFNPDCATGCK
Retinoic acid receptor alpha (Homo sapiens), sequence (P10276 whole entry, looked up, the tested form may be a part): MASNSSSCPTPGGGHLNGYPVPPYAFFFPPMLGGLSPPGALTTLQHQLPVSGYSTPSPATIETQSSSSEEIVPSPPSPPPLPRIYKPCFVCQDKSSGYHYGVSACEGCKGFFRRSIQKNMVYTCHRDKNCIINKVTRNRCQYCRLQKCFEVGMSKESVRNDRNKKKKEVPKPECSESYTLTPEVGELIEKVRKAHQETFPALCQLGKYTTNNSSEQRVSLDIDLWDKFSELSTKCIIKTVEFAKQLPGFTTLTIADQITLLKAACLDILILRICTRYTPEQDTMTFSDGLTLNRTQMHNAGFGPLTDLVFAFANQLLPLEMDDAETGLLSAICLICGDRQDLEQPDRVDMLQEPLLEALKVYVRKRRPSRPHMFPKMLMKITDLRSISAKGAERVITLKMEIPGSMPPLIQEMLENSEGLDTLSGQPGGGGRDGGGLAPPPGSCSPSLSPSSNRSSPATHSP

Regarding `CCOc1cc(C=O)ccc1O`, the molecule was called inactive in [1], in test [2], in [3], in [4], in test [5] and in test [6]. Also, the molecule was classed as inactive in test [7], in [8] and in [9].

As for `O=C=Nc1ccc(Cl)cc1`, the call in [1], in [2], in [3], in [4], in [10] and in [11] was inactive. For the same molecule, the molecule was called inactive in test [6] and in test [8].

In the case of `Clc1ccc(C(Cl)(Cl)Cl)cn1`, the molecule was classed as inactive in test [1], in test [2], in [3], in test [4], in [11] and in test [6]. The result in test [8] and in [9] was inactive.

Turning to `CN(C)[C@@H]1C(=O)C(C(N)=O)=C(O)[C@@]2(O)C(=O)C3=C(O)c4c(O)ccc(Cl)c4[C@@](C)(O)[C@H]3C[C@@H]12`, the molecule was called inactive in test [1], in [3], in test [4], in test [5], in test [12] and in test [8]. Also, the call in [9] was inactive. Moreover, in [2], the AC50 is 20.3 µM (active).

On to `CCC[CH2][Sn]([CH2]CCC)([CH2]CCC)[CH2]CCC`, for which the concentration at half-maximal activity (AC50) in [1] was 11.1 µM (active); in test [2], 5.43 µM (active); in test [3], 11.1 µM (active); in test [4] it was 18.5 µM (active); in [11], 3.29 µM (active); in test [6], 9.24 µM (active). The AC50 in test [9] was 0.866 µM (active). Besides, in [12], the outcome was inactive.

Take `O=C1C[C@@H]2OCC=C3CN4CC[C@]56c7ccccc7N1[C@H]5[C@H]2[C@H]3C[C@H]46`: the call in [1], in test [2], in test [3], in test [4], in test [11] and in [6] was inactive. In addition, the molecule was classed as inactive in test [12] and in test [9].

Turning to `C=CC(F)(C(F)(F)F)C(F)(F)C(F)(F)F` (stereo not drawn), the call in test [1], in [2], in test [3], in test [4], in test [10] and in test [13] was inactive. The outcome in test [11], in test [12] and in [9] was inactive.

For `c1cc[c]([Sb]([c]2ccccc2)[c]2ccccc2)cc1`, the molecule was classed as inactive in test [1], in [3], in [4], in test [5] and in test [9]. The AC50 is 70.3 µM (active) in test [2], 23.5 µM (active) in test [11] and 8.18 µM (active) in [6].

In the case of `FC(F)OCC(F)(F)C(F)(F)F`, the result in [1], in [2], in [3], in test [4], in test [5] and in test [10] was inactive. For the same molecule, the molecule was called inactive in [6] and in test [9].

In the case of `CCOP(=S)(OCC)Oc1ccc(Cl)cc1Cl`, the molecule was classed as inactive in test [1], in [3], in test [4], in test [5], in test [11] and in [7]. Also, the molecule was called inactive in test [8] and in [9]. The figures for the AC50 in [2] and in test [6] were 43.7 µM (active) and 3.85 µM (active), respectively.

For `CC(C)C(C)(N)C#N` (stereo not drawn), the result in [1], in test [2], in test [3], in test [4], in test [5] and in test [13] was inactive. The molecule was classed as inactive in test [6], in [8] and in test [9].

In general, AC50 refers to the concentration at which the activity in the assay is half-maximal.
